Hit rate of the full screen: of about 420,000 compounds, about 50,000 (12%) were called active. Another 26% or so got no clear call; they are omitted. Calls come from the whole dose curve; as a rule, active = well fitted inhibition curve with a large enough effect; inconclusive = small, poorly fitted or top-dose-only effect; inactive = flat fitted curve, though single readings scatter. Many of the other results were omitted from the sample, so actives are more common in it than they were.
Assay: qHTS for Inhibitors of human tyrosyl-DNA phosphodiesterase 1 (TDP1): qHTS in cells in presence of CPT; note: nearly all actives have a fitted effect of over 55% in size
Details: chicken DT40 Tdp1-/-;hTDP1 cells + 20 nM CPT, ATP luminescence, 48 h; series mostly up to 46.2 µM; activity change, negative = growth inhibition: at the top concentration
Summary of the method: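 Chicken DT40 Tdp1-/- cells stably complemented with human TDP1 were seeded at 400 cells/well in medium containing 20 nM camptothecin, exposed to pin-transferred compounds, and grown at 37 °C for at least 48 hr. Viability was read as ATP luminescence.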
% is set by controls: 0 for no effect and ±100 for the full control effect; potency is the fitted concentration of half-maximal effect.

Row | SMILES | activity change, negative = growth inhibition | Potency
1 | CC(=O)Nc1cccc(C(=O)OCC(=O)NCc2cc(C)c(O)c(C)c2)c1 | 3.43% (inactive) | –
2 | O=C(Nc1ccccc1)c1ccc(NC(=O)c2cccs2)cc1 | -21.6% (inactive) | –
3 | Cc1csc2nc(COC(=O)c3cccc(N(C)C)c3)cc(=O)n12 | -24.8% (inactive) | –
4 | CC(NC(=O)CNC(=O)Cc1cccc2ccccc12)c1ccc(S(N)(=O)=O)cc1 (stereo unspecified) | 33.9% (inactive) | –
5 | COc1ccc(-c2c(C)nn3c(N4CCC(C(=O)N5CCCCC5)CC4)cc(C)nc23)cc1OC | -7.26% (inactive) | –
6 | O=C(CN1CCOCC1)Nc1cc(Cl)ccc1Cl | 0.338% (inactive) | –
7 | COCCN(C(=O)COC(=O)Cc1cccc(OC)c1)c1c(N)n(Cc2ccccc2)c(=O)[nH]c1=O | 0.869% (inactive) | –
8 | CN(C)C(=O)c1cccn(Cc2cccc(C(F)(F)F)c2)c1=O | -13.1% (inactive) | –
9 | Cc1nc2sc(C)c(C)n2c(=O)c1S(=O)(=O)NCCc1ccc(Cl)cc1 | -14.2% (inactive) | –
10 | O=C(O)C1CCN(C(=O)OCc2ccccc2)CC1 | 2.35% (inactive) | –
11 | CC(C)CC1C(=O)N(Cc2cn(Cc3ccco3)nn2)CCS(=O)(=O)N1Cc1ccc(-c2ccc(Cl)c(Cl)c2)cc1 (stereo unspecified) | – | 18.4 µM (active)
12 | CC1(C)C2CC=C(/C=N/NC(=O)C3CC3)C1C2 (stereo unspecified) | 0.0459% (inactive) | –
13 | CCOc1ccc(NC(=O)c2c(NC(=O)Cc3ccccc3)sc3c2CCC(C)C3)cc1 (stereo unspecified) | – | 16.4 µM (active)
14 | O=S(=O)(c1ccccc1)N1CCc2ccccc21 | 5.41% (inactive) | –
15 | COCC(=O)N1CCc2ccc(NC(=O)c3ccccc3Cl)cc2C1 | 5.3% (inactive) | –
16 | Cc1cc2nc(C)n(CCCNC(=O)Nc3ccccc3)c2cc1C | -18.6% (inactive) | –
17 | Cc1cccc(C(=O)N2CCN(S(=O)(=O)N3CCCCC3)CC2)c1 | -15.7% (inactive) | –
18 | Cc1cccc(NC(=O)/C(=C\c2ccco2)NC(=O)c2ccccc2)c1 | -2.66% (inactive) | –
19 | COc1cc(NC(=S)NNC(=O)CC(C)C)c(OC)cc1Cl | -18.9% (inactive) | –
20 | Nc1scc[n+]1Cc1cccc2cccnc12 | 4.35% (inactive) | –
21 | CCOc1cccc(-c2nn3c(-c4ccccn4)nnc3s2)c1 | -21.1% (inactive) | –
22 | CCC(=O)N(Cc1cc2cc(OC)ccc2[nH]c1=O)c1ccccc1C | -12.5% (inactive) | –

Row | SMILES | activity change, negative = growth inhibition | Potency
23 | Cc1nc(NNC(=O)c2ccccc2)cc(-c2ccccc2)n1 | -14.5% (inactive) | –
24 | CC(=O)Nc1ccc(NC(=O)c2sc3nc4c(c(-c5ccc(C)cc5)c3c2N)CCC4)cc1 | -1.29% (inactive) | –
25 | CN(Cc1ccco1)S(=O)(=O)c1nnc(NC(=O)c2ccccc2)s1 | -19.4% (inactive) | –
26 | O=C1c2ccccc2C(=O)c2c1cccc2N1CCN(C/C=C/c2ccccc2)CC1 | -28.2% (inactive) | –
27 | Cc1cc(C)n(CCC(=O)N2CCN(S(=O)(=O)c3ccc(C)c(C)c3)CC2)n1 | 6.16% (inactive) | –
28 | Cc1csc(NC(=S)Nc2cccc(Cl)c2)n1 | – | 1.64 µM (active)
29 | CCCCCn1nnnc1-c1nc2cc3ccccc3cc2[nH]c1=O | – | 4.11 µM (active)
30 | Cn1c(=O)c2ccccc2n(CC(=O)Nc2ccc3c(c2)OCCO3)c1=O | -23.7% (inactive) | –
31 | COc1ccccc1OCCNC(=O)CCNC(=O)c1ccccc1Cl | 9.3% (inactive) | –
32 | CC1=NNC(=O)C1CCC(=O)N/N=C\c1ccc(Cl)c(Cl)c1 (stereo unspecified) | 1.5% (inactive) | –
33 | CCCCCCc1cc2cc(-c3nnc(-c4ccccc4)o3)c(=O)oc2cc1O | – | 14.6 µM (active)
34 | COc1ccc(C/C(C)=N/NC(=O)c2ccncc2)cc1 | 5.91% (inactive) | –
35 | Cc1ccc(C(CNC(=O)Nc2ccccc2)N2CCN(C)CC2)cc1 (stereo unspecified) | -7.62% (inactive) | –
36 | O=C(OCc1cc(=O)n2nc(C3CC3)sc2n1)c1ccccc1Cl | -26.1% (inactive) | –
37 | COc1ccc(OC)c(C(C)NC(=S)Nc2ccc(S(=O)(=O)Nc3ncccn3)cc2)c1 (stereo unspecified) | 3.28% (inactive) | –
38 | O=C(c1cn(CC2CCCN(Cc3cc4ccccc4s3)C2)nn1)N1CCCC1 (stereo unspecified) | 11.8% (inactive) | –
39 | CC(=O)c1ccc(-c2cnc3c(NC=O)cc(-c4cccc(NS(C)(=O)=O)c4)cn23)cc1 | – | 23.1 µM (active)
40 | COc1cc(-c2noc(C3CCCN(S(=O)(=O)c4cccc(Cl)c4)C3)n2)cc(OC)c1OC (stereo unspecified) | – | 12.6 µM (active)
41 | CCCCn1c(SCC(=O)N2CCOCC2)nc2c1c(=O)n(C)c(=O)n2C | 2.67% (inactive) | –
42 | CCN(CC)CCCC(C)n1c2nc(=O)[nH]c(=O)c-2nc2cc(Cl)ccc21 (stereo unspecified) | – | 8.2 µM (active)
43 | COCCNC(=O)c1ccc2c(c1)ncn2-c1ccc(C)c(Cl)c1 | -44.9% (inactive) | –
44 | Cc1ccc(SCC(=O)Nc2nncs2)cc1 | -23.3% (inactive) | –

Row | SMILES | activity change, negative = growth inhibition | Potency
45 | COc1ccc(N2CCN(C(=O)CNS(=O)(=O)c3ccc(C)c(C)c3)CC2)cc1 | -0.48% (inactive) | –
46 | Cc1cnc(CN(C)C(=O)C2CCC(=O)N(CCc3cccc(F)c3)C2)[nH]1 (stereo unspecified) | – | inactive
47 | O=C(Nc1ccccc1C(=O)N1CCCCC1)c1ccco1 | -2.7% (inactive) | –
48 | CN(C)Cc1c(O)ccc2occ(C(O)c3ccccc3)c12 (stereo unspecified) | 0.876% (inactive) | –
49 | CCOc1ccc(CCNC(=O)COC(=O)c2ccc(F)c(S(=O)(=O)N3CCOCC3)c2)cc1OCC | 7.66% (inactive) | –
50 | Cc1cc(NC(=O)/C=C/C(=O)N(CC(=O)NC2CCCC2)c2ccc(F)cc2)no1 | 8.35% (inactive) | –
51 | COCc1c(C(=O)N/N=C(\C)c2ccncc2)nnn1-c1nonc1N | 5.2% (inactive) | –
52 | CCOC(=O)c1cc(-c2ccccc2)n(-c2cccc(C(=O)Nc3cc(OC)cc(OC)c3)c2)c1C | -5.9% (inactive) | –
53 | CCn1c(CC(=O)Nc2ccccc2C)nnc1SCC(=O)NC1=NCCS1 | -4.53% (inactive) | –
54 | COc1ccc2oc(=O)c(C(=O)O)cc2c1 | -20.4% (inactive) | –
55 | CCCOc1ccc(F)cc1-c1cc(C(=O)NCc2ccc(F)cc2)[nH]n1 | – | 14.6 µM (active)
56 | CCCCNC(=O)C(C)N(CCN(C)C)C(=O)CCCCCN1C(=O)NC(c2ccc(Cl)cc2)C(C(=O)OCc2ccccc2)=C1C (stereo unspecified) | – | 7.31 µM (active)
57 | CCOC(=O)C(C)Sc1nnc(CSc2nc3nc(C)cc(C)n3n2)o1 (stereo unspecified) | -6.12% (inactive) | –
58 | CC(C)(C(=O)N1CCC1(C)C(=O)NS(=O)(=O)c1ccc(Br)cc1)c1ccccc1 (stereo unspecified) | -32.2% (inactive) | –
59 | CNC(=S)N1CCN(c2ccccn2)CC1 | -0.34% (inactive) | –
60 | COc1cc(C(=O)OCc2cc(=O)n3ccsc3n2)ccc1OC(C)C | – | 23.1 µM (active)
61 | Cc1ccc(CNC(=O)CC(NC(=O)c2ccccc2)c2ccccc2)cc1 (stereo unspecified) | -3.51% (inactive) | –
62 | Cc1ccc(NC(=O)C2CC2c2ccccc2)cc1 (stereo unspecified) | -15.6% (inactive) | –
63 | CC(=O)n1c(C=Nc2ccccc2)c(O)c2ccccc21 | -0.272% (inactive) | –
64 | C[C@@H]1CN([C@H](C)CO)C(=O)c2cc(Br)cnc2O[C@@H]1CN(C)Cc1cncnc1 | -9.96% (inactive) | –
65 | CCOC(=O)Cn1c(-c2cccnc2Cl)nc2ccccc21 | 0.835% (inactive) | –
66 | COc1cc2c(-c3ccc4c(c3)OCO4)c(-c3ccsc3)oc(=O)c2cc1OC | – | 16.4 µM (active)

Reference: PubChem BioAssay AID686979 (National Center for Advancing Translational Sciences (NCATS), 2013)
